In PubChem BioAssay one finds inhibition data, which are given here for 39 compounds.

Active and inactive are the calls of the source.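 The calls were made as follows: active = inhibition above 50%; inactive = the rest.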

The inhibition is the relative decrease from the control value, in per cent.

The test is described as follows: HepG2 cytotoxicity, primary screen, cytotoxicity control for P. falciparum antimalarial project, cell-based, ATP luminescence (AID 2303).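 Also: 0% = DMSO wells and 100% = digitonin-killed cells.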 As to conditions: HepG2 viability, 24-48 h, at 10 µM, active compounds read high.
Regarding `COc1cccc(CNC[C@@H](O)[C@H](Cc2ccccc2)NC(=O)c2cc(C(C)C)cc(N3CCCC3=O)c2)c1`, the inhibition is 1% (inactive).

As to `COc1ccc2ncc(C#N)c(CCN3CCC(NCc4ccc5c(c4)OCCO5)CC3)c2c1`, the inhibition is 12% (inactive).

In the case of `CCC(CC)(Cc1ccccc1)NC(=O)[C@H](CC(C)C)Nc1ccc(C#N)c2ccccc12`, the inhibition was 57% (active).

Turning to `O=S(=O)(Nc1cccc(CCN2CCCCC2CCN2CCCC2)c1)c1ccc(-c2ccccc2)cc1` (centres undefined), the inhibition was 31% (inactive).

With `COc1cccc2sc(N3CCN(C(=O)c4ccc([N+](=O)[O-])o4)CC3)nc12`, the inhibition is -17% (inactive).

As for `Cc1onc(-c2c(F)cccc2Cl)c1C(=O)Nc1ccccc1I`, the inhibition was -8% (inactive).

`Cc1ccccc1C1CCN(C2CCC(NC(=O)c3ccc(-c4cccs4)s3)CC2)CC1` (centres undefined): the inhibition is 58% (active).

Turning to `COc1ccccc1CCNc1nc(C)cc(NCCC(=O)Nc2ccccc2)n1`, the inhibition was 7% (inactive).

As for `O=C(Cn1c(CCc2cccc(F)c2F)cc(=O)c2ccccc21)N(CCN1CCCC1)Cc1ccc(-c2ccc(C(F)(F)F)cc2)cc1`, the inhibition is 89% (active).

As for `O=C(CCN1C(=O)c2ccccc2C1=O)N1CCN(CC=Cc2ccccc2)CC1`, the inhibition is 10% (inactive).

Take `Cc1cccc(CN2CCCC3(CCN(Cc4ccccc4O)C3)C2)c1` (centres undefined): the inhibition was 14% (inactive).

With `Nc1nc2c(c(=O)[nH]1)CN(S(=O)(=O)c1ccc(C(=O)N[C@@H](CCC(=O)O)C(=O)O)cc1)CC2`, the inhibition was 49% (inactive).

As for `O=C(Nc1cccc(-c2nc3ccccc3[nH]2)c1)c1ccc(-c2cccc([N+](=O)[O-])c2)o1`, the inhibition was 22% (inactive).

As for `O=C(/C=C/c1ccc(Cl)c(Cl)c1)NCCCCCCN1CCN(C(=O)Nc2cccc(Cl)c2)CC1`, the inhibition is 33% (inactive).

As for `CC(Cc1ccc(CNC(=O)NCc2ccc(CC(C)NCCc3cccc(Cl)c3)cc2)cc1)NCCc1cccc(Cl)c1` (centres undefined), the inhibition was 100% (active).

Turning to `CCCCCCN1CCC(NCc2cccc(C#N)c2)CC1`, the inhibition is 5% (inactive).

Consider `O=C(Nc1cccc(CN2CCCN(Cc3cccc(O)c3)CC2)c1)c1ccc(-c2ccccc2)cc1`, for which the inhibition was 28% (inactive).

Consider `FC(F)(F)c1ccc2nc(-c3ccc(-c4cccc(CNCCc5cccnc5)c4)s3)[nH]c2c1`, for which the inhibition is 26% (inactive).

As to `CCCCCCCNC(=O)NCC1CCCN(CCCCCNC(=O)/C=C/c2ccc(Cl)c(Cl)c2)C1` (centres undefined), the inhibition is 98% (active).

For the compound `CC1CCc2c(C(=O)Nc3c(F)cc(F)cc3Br)csc2C1` (centres undefined), the inhibition is -1% (inactive).

For `CC(C)COc1ccc(Cl)cc1Cc1ccc(-c2nc3ccc(CCN(C)C)cc3[nH]2)o1`, the inhibition is 10% (inactive).

Consider `CCOc1ccc(C2CCN(CCCCNC(=O)c3ccc(NC(=O)c4ccc(Cl)cc4)cc3)CC2)c(OCC)c1`, for which the inhibition was 14% (inactive).

Turning to `O=C(N[C@@H](CC1CCCCC1)C(=O)NC1CCCc2ccccc21)c1ccc(O)c(-c2ccc(Cl)c(Cl)c2)c1` (some centres undefined), the inhibition was 1% (inactive).

As to `CCOC(=O)c1ccc(-c2cnoc2-c2cc(CC)c(OC)cc2O)o1`, the inhibition is 12% (inactive).

For `Cc1ccc2cc(NC(=O)c3cccc(C(=O)Nc4ccc5nc(C)ccc5c4)n3)ccc2n1`, the inhibition is 21% (inactive).

`CC1CC(NCCCNc2cc(=O)c3ccccc3[nH]2)c2c(Cl)c(Cl)cc(Cl)c21` (centres undefined): the inhibition was 6% (inactive).

For the compound `N#Cc1ccc2c(c1)CCN(CCCn1c(-c3ccc4ccccc4c3)nc3ccncc31)CC2`, the inhibition was 38% (inactive).

Consider `O=C(Nc1ccc2nc3n(c(=O)c2c1)CCCCC3)C(=O)N1CCN(c2ccc(F)cc2)CC1`, for which the inhibition was 10% (inactive).

Regarding `COc1ccc2nccc(N3CCN(CCNCc4ccc5c(n4)NC(=O)CS5)CC3)c2n1`, the inhibition is 10% (inactive).

Consider `COc1ccc(NC(=O)Nc2ccc(-c3ccncc3)c(C(F)(F)F)c2)cc1N1CCN(C)CC1`, for which the inhibition was 5% (inactive).

Turning to `O=S(=O)(NCCN1CCCC1)c1cccc(-c2ccc(CNCc3ccc(F)cc3)cc2)c1`, the inhibition is 38% (inactive).

On to `O=C(NC1CC1)c1ccc(N2CCOc3ccc(Cl)cc32)s1`, for which the inhibition is 8% (inactive).

Consider `CCOc1cc(Cc2cnc(N)nc2N)cc(OCC)c1OCCCCC(=O)OC`, for which the inhibition was -12% (inactive).

On to `Clc1ccc(-c2ccc(C=NNc3nc(Nc4ccccc4)nc(Nc4ccccc4)n3)o2)cc1Cl`, for which the inhibition is 1% (inactive).

On to `CCOC(=O)CNC(=O)N(CCN(Cc1ccccc1)C(=O)NCC(=O)OCC)Cc1ccccc1`, for which the inhibition was 9% (inactive).

On to `CCN(CC)CCN(Cc1ccc(-c2ccc(C(F)(F)F)s2)cc1)C(=O)Cn1c(CCc2cccc(F)c2F)nc(=O)c2ccccc21`, for which the inhibition was 43% (inactive).

Take `O=C(Nc1cccc(-c2ccc(CN3CCNCC3)cc2)c1)c1cccc(Cl)c1`: the inhibition was 30% (inactive).

Take `Cc1cccc(Cn2c(Cc3ccccc3)nnc2Sc2ccc([N+](=O)[O-])c(C#N)c2)c1`: the inhibition was 17% (inactive).

`COc1cc(-c2ccc(-c3cnc(N)nc3OC)[nH]2)cc(OC)c1OC`: the inhibition was -3% (inactive).
